Measurements published in the supplement of paper PMC10849652.
The full data set covers some 8,800 targets. This sample favours those with a hit. About 0.5% of all pairs of compound and target were hits. A number with no mark means an inactive call.

Columns and labels:
Test in all cases: log2 fold change, soluble protein after heating vs DMSO (PISA); higher = thermal stabilisation; K562 lysate, 10 uM; active = over 0.2 and 3.5 SD of the protein, either way, in both replicates (recomputed)
alvocidib = compound: CN1CC[C@H](c2c(O)cc(O)c3c(=O)cc(-c4ccccc4Cl)oc23)[C@H](O)C1 [alvocidib]
Procedure, shortened: (§1)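 K562 pellets were dounce-homogenised in PBS pH 7.4 with 1 mM MgCl2, and the crude extract at 1 mg/mL protein was treated with 10 μM compound for 30 min. Aliquots were heated for 3 min across 48°C-58°C, pooled, and brought to 0.5% NP-40 at 4°C; soluble protein was the supernatant after 21,000xg for 90 min. Soluble protein was quantified by TMTpro 16plex LC-MS/MS with channel sums equalised, and reported as log2 fold change in thermal stability against DMSO controls, with values from duplicates.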

Tubastatin A = compound: CN1CCc2c(c3ccccc3n2Cc2ccc(C(=O)NO)cc2)C1 [Tubastatin A]
Procedure, shortened: as §1

[1] = compound: CNC(=O)C1=CC=CC=C1NC2=NC(=NC=C2Cl)NC3=C(C=C(C=C3)N4CCOCC4)OC
Procedure, shortened: as §1

defactinib = compound: CNC(=O)c1ccc(Nc2ncc(C(F)(F)F)c(NCc3nccnc3N(C)S(C)(=O)=O)n2)cc1 [defactinib]
Procedure, shortened: as §1

[2] = compound: CNc1nc(-c2ccc3c(N)n[nH]c3c2)cc(N2C[C@@H](C(=O)NC3CCCCC3)CC[C@H]2C)n1
Procedure, shortened: as §1

encorafenib = compound: COC(=O)N[C@@H](C)CNc1nccc(-c2cn(C(C)C)nc2-c2cc(Cl)cc(NS(C)(=O)=O)c2F)n1 [encorafenib]
Procedure, shortened: as §1

[3] = compound: COC(=O)[C@H](CCSC)NC(=O)C1=C(C=C(C=C1)NC[C@H](CS)N)C2=CC=CC=C2
Procedure, shortened: as §1

alisertib = compound: COc1cc(Nc2ncc3c(n2)-c2ccc(Cl)cc2C(c2c(F)cccc2OC)=NC3)ccc1C(=O)O [alisertib]
Procedure, shortened: as §1

[4] = compound: COc1cc2nc(-c3cc(F)ccc3O)nc(N[C@@H]3CNC[C@H]3C(C)(C)O)c2cc1OC
Procedure, shortened: as §1

gefitinib = compound: COc1cc2ncnc(Nc3ccc(F)c(Cl)c3)c2cc1OCCCN1CCOCC1 [gefitinib]
Procedure, shortened: as §1

lapatinib = compound: CS(=O)(=O)CCNCc1ccc(-c2ccc3ncnc(Nc4ccc(OCc5cccc(F)c5)c(Cl)c4)c3c2)o1 [lapatinib]
Procedure, shortened: as §1

pictilisib = compound: CS(=O)(=O)N1CCN(Cc2cc3nc(-c4cccc5[nH]ncc45)nc(N4CCOCC4)c3s2)CC1 [pictilisib]
Procedure, shortened: as §1

crizotinib = compound: C[C@@H](Oc1cc(-c2cnn(C3CCNCC3)c2)cnc1N)c1c(Cl)ccc(F)c1Cl [crizotinib]
Procedure, shortened: as §1

[5] = compound: C[C@H](C1=CC=C(C=C1)C(=O)NC2=C3C=CNC3=NC=C2)N
Procedure, shortened: as §1

duvelisib = compound: C[C@H](Nc1ncnc2nc[nH]c12)c1cc2cccc(Cl)c2c(=O)n1-c1ccccc1 [duvelisib]
Procedure, shortened: as §1

gandotinib = compound: Cc1cc(Nc2cc(CN3CCOCC3)c3nc(C)c(Cc4ccc(Cl)cc4F)n3n2)n[nH]1 [gandotinib]
Procedure, shortened: as §1

tozasertib = compound: Cc1cc(Nc2cc(N3CCN(C)CC3)nc(Sc3ccc(NC(=O)C4CC4)cc3)n2)n[nH]1 [tozasertib]
Procedure, shortened: as §1

doramapimod = compound: Cc1ccc(-n2nc(C(C)(C)C)cc2NC(=O)Nc2ccc(OCCN3CCOCC3)c3ccccc23)cc1 [doramapimod]
Procedure, shortened: as §1

bafetinib = compound: Cc1ccc(NC(=O)c2ccc(CN3CC[C@H](N(C)C)C3)c(C(F)(F)F)c2)cc1Nc1nccc(-c2cncnc2)n1 [bafetinib]
Procedure, shortened: as §1

[6] = compound: Cc1cccc(CC(=O)N2CCc3c2ccc(-c2cn(C)c4ncnc(N)c24)c3F)n1
Procedure, shortened: as §1

UniProt Q0ZGT2, sequence (Q0ZGT2 whole entry, looked up): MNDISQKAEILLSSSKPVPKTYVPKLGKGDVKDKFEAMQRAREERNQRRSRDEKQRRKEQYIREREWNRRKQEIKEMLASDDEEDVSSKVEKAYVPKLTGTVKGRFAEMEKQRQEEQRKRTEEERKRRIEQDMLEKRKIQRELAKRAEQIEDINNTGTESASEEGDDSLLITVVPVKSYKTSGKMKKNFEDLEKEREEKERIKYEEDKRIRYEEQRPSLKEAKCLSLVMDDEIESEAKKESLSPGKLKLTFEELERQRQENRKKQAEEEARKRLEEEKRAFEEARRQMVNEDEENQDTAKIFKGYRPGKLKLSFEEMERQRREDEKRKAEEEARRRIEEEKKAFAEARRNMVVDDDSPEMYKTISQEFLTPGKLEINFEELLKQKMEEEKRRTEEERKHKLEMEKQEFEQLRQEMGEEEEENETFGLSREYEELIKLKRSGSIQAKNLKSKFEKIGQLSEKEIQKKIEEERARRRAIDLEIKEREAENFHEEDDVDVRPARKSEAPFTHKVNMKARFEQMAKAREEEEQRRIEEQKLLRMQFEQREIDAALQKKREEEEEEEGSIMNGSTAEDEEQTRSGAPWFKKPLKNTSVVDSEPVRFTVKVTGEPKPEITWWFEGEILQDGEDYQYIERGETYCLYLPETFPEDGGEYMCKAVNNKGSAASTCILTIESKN
UniProt O00483, sequence (O00483 whole entry, looked up): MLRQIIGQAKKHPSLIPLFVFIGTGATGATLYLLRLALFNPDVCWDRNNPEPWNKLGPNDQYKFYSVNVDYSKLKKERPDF
UniProt P43246, sequence (P43246 whole entry, looked up): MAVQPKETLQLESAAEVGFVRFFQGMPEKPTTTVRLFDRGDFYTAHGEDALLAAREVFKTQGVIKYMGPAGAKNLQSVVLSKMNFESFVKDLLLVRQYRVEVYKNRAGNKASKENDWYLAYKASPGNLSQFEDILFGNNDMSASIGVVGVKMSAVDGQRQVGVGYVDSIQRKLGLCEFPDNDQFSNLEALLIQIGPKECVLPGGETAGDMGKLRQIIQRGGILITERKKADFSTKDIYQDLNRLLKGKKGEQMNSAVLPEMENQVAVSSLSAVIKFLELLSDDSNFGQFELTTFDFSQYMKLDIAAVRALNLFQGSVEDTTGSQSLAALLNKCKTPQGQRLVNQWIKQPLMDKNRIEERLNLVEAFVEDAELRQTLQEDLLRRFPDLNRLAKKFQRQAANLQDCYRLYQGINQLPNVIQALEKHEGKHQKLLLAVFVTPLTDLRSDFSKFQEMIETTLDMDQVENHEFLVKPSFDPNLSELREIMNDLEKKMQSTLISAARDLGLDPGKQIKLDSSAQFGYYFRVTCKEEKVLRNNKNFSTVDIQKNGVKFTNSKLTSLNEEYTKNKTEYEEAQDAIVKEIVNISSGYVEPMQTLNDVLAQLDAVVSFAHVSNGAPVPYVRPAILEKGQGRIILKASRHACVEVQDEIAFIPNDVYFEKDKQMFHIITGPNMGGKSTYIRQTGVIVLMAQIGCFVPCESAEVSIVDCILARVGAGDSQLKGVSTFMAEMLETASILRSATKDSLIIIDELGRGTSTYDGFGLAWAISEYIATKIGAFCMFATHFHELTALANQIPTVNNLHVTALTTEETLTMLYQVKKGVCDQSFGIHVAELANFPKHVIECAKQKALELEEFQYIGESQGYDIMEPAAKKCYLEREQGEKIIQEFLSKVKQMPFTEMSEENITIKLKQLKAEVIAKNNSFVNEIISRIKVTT
UniProt Q9BV86, sequence (Q9BV86 whole entry, looked up): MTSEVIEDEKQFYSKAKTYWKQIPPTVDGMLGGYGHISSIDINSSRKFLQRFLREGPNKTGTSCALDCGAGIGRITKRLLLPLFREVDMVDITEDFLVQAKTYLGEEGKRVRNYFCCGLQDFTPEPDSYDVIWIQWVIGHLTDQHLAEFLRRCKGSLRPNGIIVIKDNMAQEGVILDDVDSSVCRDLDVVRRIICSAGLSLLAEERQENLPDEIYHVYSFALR
UniProt Q9Y6R0, sequence (Q9Y6R0 whole entry, looked up): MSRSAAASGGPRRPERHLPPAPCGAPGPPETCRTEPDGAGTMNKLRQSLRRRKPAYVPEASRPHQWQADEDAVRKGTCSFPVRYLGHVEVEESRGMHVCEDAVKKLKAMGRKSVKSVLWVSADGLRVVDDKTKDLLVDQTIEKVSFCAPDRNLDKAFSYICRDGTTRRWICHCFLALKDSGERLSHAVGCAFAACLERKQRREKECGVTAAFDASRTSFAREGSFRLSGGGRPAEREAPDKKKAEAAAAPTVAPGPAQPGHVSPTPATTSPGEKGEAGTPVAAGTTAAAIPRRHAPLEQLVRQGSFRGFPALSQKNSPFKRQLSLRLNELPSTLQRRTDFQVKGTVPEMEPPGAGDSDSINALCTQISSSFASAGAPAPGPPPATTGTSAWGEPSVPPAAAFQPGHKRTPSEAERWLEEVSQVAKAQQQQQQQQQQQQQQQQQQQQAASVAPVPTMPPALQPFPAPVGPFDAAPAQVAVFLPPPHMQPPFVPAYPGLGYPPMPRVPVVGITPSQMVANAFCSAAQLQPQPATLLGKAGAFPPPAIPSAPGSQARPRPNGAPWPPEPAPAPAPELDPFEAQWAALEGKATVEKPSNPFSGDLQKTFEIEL

Target	log2 fold change (alvocidib)	log2 fold change (Tubastatin A)	log2 fold change [1]	log2 fold change (defactinib)	log2 fold change [2]	log2 fold change (encorafenib)	log2 fold change [3]	log2 fold change (alisertib)	log2 fold change [4]	log2 fold change (gefitinib)	log2 fold change (lapatinib)	log2 fold change (pictilisib)	log2 fold change (crizotinib)	log2 fold change [5]	log2 fold change (duvelisib)	log2 fold change (gandotinib)	log2 fold change (tozasertib)	log2 fold change (doramapimod)	log2 fold change (bafetinib)	log2 fold change [6]
NDUFA4 (UniProt O00483)	0.022	0.055	0.054	0.143	0.004	0.028	0.009	0.055	-0.079	-0.133	0.124	0.017	0.02	0.009	0.059	-0.294 (active)	-0.01	0.02	0	-0.026
MRPS12 (UniProt O15235)	-0.015	0.026	-0.021	0.015	0.067	0.011	-0.168	-0.027	-0.053	-0.032	0.006	-0.024	-0.019	0.003	-0.022	-0.022	0.048	0.03	0.036	-0.003
NTMT1 (UniProt Q9BV86)	0.047	-0.175	0.018	0.065	0.023	-0.006	0.166	-0.007	-0.016	0.057	-0.008	-0.008	-0.009	0.079	-0.026	-0.113	-0.041	0.025	0.025	-0.045
NUMBL (UniProt Q9Y6R0)	-0.032	-0.103	-0.023	-0.218	0.023	0.189	-0.068	-0.064	0.044	0.09	0.01	0.111	0.066	0.018	0.162	0.176	0.036	0.247	0.041	0.036
MSH2 (UniProt P43246)	0.026	-0.105	-0.017	0.023	0.007	0.011	0.061	-0.011	-0.002	-0.007	-0.005	-0.003	-0.04	0.028	-0.001	-0.068	0.002	0.013	-0.026	0.002
NEXN (UniProt Q0ZGT2)	-0.102	-0.049	0.026	0.134	0.158	-0.096	0.044	0.004	-0.086	0.092	0.066	-0.137	–	-0.239	-0.088	0.172	-0.237	–	0.043	0.198
